# Experimental data taken from paper PMC4552634, “A New Set of Chemical Starting Points with Plasmodium falciparum Transmission-Blocking Potential for Antimalarial Drug Discovery” (PLoS ONE, 2015).
# Hit rate of the full screen: of about 13,000 compounds, about 3,200 (25%) showed an effect of 50% or more. The list shows a part of the results.
# Tested on: P. falciparum stage V gametocytes
# Parameters: BacTiter-Glo ATP luminescence viability of purified stage V gametocytes in 384-well plates, per cent inhibition versus DMSO
# Conditions: 48 h, 5 µM; inhibitor
row,Structure (SMILES),% Inhibition [%]
1,Cc1cc(=O)c(-c2ccc(Oc3ccc(C(F)(F)F)cc3)cc2)c(C)n1O [TCMDC-138136],12.43
2,COc1cccc2cc(C(=O)N[C@@H](CC(C)C)C(=O)NC3CC[C@@H](C)N(C(=O)Nc4ccncc4)CC3=O)oc12 (stereo partly drawn) [TCMDC-134320],-6.979
3,O=S(=O)(NCCN1CCCC1)c1ccc(-c2ccc(CNCc3ccsc3)cc2)cc1F [TCMDC-132288],40.86
4,c1ccc(-c2ccc(-c3csc(Nc4ccncc4)n3)cc2)cc1 [TCMDC-139026],62.72
5,COc1cc(C(=O)NC2CCN(Cc3ccccc3)CC2)ccc1-c1nc2cc(Cl)c(C)cc2[nH]1 [TCMDC-140028],-62.59
6,CCOc1ccc(-c2nc(NC(=O)COc3ccc(OC)cc3)sc2C)cc1 [TCMDC-124329],36.75
7,COc1cc(OC)cc(-c2nn(-c3ccc([N+](=O)[O-])cc3C#N)c(=S)n2Cc2ccco2)c1 [TCMDC-134715],75.07
8,O=C(/C=C/c1ccccc1Cl)Nc1ccc(Br)c(OCCN2CCC(O)(c3ccccc3)CC2)c1 [TCMDC-140960],2.038
9,CCNc1cc(C(=O)N[C@@H](Cc2ccccc2Cl)[C@H](O)CNC2CCCCC2)cc(N2CCCCS2(=O)=O)c1 [TCMDC-135223],16.84
10,CCn1c(-c2nonc2N)nc2c(-c3cccc(NC(=O)Nc4ccccc4Cl)c3)ncc(OCCCN)c21 [TCMDC-136192],107.4
11,CN1CC[C@@H](Oc2cc(CNC(=O)c3ccc(-c4ccc(Cl)cc4)s3)ccc2C(F)(F)F)C1 [TCMDC-136151],-38.31
12,CS(=O)(=O)c1ccc(CNCc2cccc(-c3ccc(-c4nc5ccc(C(F)(F)F)cc5[nH]4)cc3)c2)cc1 [TCMDC-132902],-71.66
13,CCCc1cnc2nc(N)nc(N)c2c1C [TCMDC-138066],12.33
14,COc1cc(C(=O)NC2CC(C)(C)NC(C)(C)C2)ccc1-c1cc2cc(Cl)c(Cl)cc2[nH]1 [TCMDC-139693],-5.047
15,Cc1[nH]c2ccc(O)cc2c1C1CCN(CC2CCN(C(=O)/C=C/c3ccc(Cl)c(Cl)c3)CC2)CC1 [TCMDC-140219],39.96
16,CN(c1ccc(NC(=O)Nc2cc(C(C)(C)C)on2)cc1)c1ccnc(NCCN2CCOCC2)n1 [TCMDC-141706],2.344
17,Cc1[nH]c(C)c(-c2ccc(OCCn3cnc(Cl)c3Cl)cc2)c(=O)c1Br [TCMDC-134570],-18.53
18,CCC(=O)N[C@@H]1CN[C@@H](C#Cc2cc3c(Nc4ccc(OCc5cccc(F)c5)c(Cl)c4)ncnc3s2)C1 [TCMDC-135410],-39.51

row,Structure (SMILES),% Inhibition [%]
1,Nn1c(=O)oc2ccc(Cl)cc2c1=O [TCMDC-125519],8.283
2,COc1cc2c(cc1OCCN1CCC(N3CCCCC3)CC1)N(C(=O)/C=C/c1ccccc1OC(F)(F)F)CC2 [TCMDC-141018],57.17
3,Cc1c(C(=O)C2CC2CN2CCC(N3CCCC3)CC2)sc2ccccc12 (stereo not drawn) [TCMDC-132577],31.52
4,O=C(CCC1CCCCC1=O)c1ccccc1 (stereo not drawn) [TCMDC-125845],5.946
5,CN(C)S(=O)(=O)n1ncc2c3c(N)nc(N)nc3ccc21 [TCMDC-131933],29.56
6,c1ccc(C(c2cccs2)N2CCN(Cc3ccc(OCCCN4CCCCC4)cc3)CC2)cc1 (stereo not drawn) [TCMDC-141954],38.42
7,CCC(C)Oc1ccc(CCCON2C(N)=NC(N)=NC2(C)C)cc1 (stereo not drawn) [TCMDC-131784],25.06
8,O=C(C=Cc1ccc(Cl)c(Cl)c1)NCCCCCN1CCC(CCCNS(=O)(=O)c2cccc(C(F)(F)F)c2)CC1 [TCMDC-139591],107.6
9,COc1cc2nc(N3CCC(C(N)=O)CC3)nc(NCc3ccccc3)c2cc1OC [TCMDC-132023],16.05
10,Cc1cnc2ccc(NS(=O)(=O)c3sc4ccc(Cl)cc4c3C)cc2c1N1CCNCC1 [TCMDC-139547],29.85
11,C[C@@H](Oc1cc(-n2cnc3ccc(NC(=O)CCN4CCCCC4)cc32)sc1C(N)=O)c1ccccc1Cl [TCMDC-135971],64.1
12,CC(C)OC(=O)c1ccc(NC(=O)N[C@@H](Cc2ccc(O)cc2)C(=O)NC2CCC(CCN3C4CCC3c3ccccc34)CC2)cc1 (stereo partly drawn) [TCMDC-136163],13.63
13,Cc1ccc(NC(=O)N2CCCN(CCCCCNC(=O)/C=C/c3ccc(Cl)c(Cl)c3)CC2)cc1C [TCMDC-135747],-47.01
14,N#Cc1cncc(-c2nc3c(N4CCN(c5cnccn5)CC4)cccc3n2CCNCc2ccccc2)c1 [TCMDC-133413],-21.4
15,COc1cc([N+](=O)[O-])ccc1NC(=O)Nc1ccc(OC(F)(F)F)cc1 [TCMDC-125388],60.01
16,COc1cc(C=CC(=O)N2CCC(CCN3CCC(c4c[nH]c5ccccc45)CC3)CC2)cc(OC)c1 [TCMDC-139938],103.2
17,COc1ccc(Nc2nccc(N3CCC(NC(=O)c4cc5ccccc5s4)C3)n2)cc1 (stereo not drawn) [TCMDC-133614],-3.392
18,O=C(Nc1ccc(Cl)cc1)c1cccc(S(=O)(=O)NC2CCN(CC3CCCCC3)C2)c1 (stereo not drawn) [TCMDC-132483],-5.409
